Rows were chosen to be rich in hits. Some 0.41% of all compounds tested hit in one or more screens of this group.
YopH inh: blocks Yersinia enterocolitica YopH tyrosine phosphatase. fluorescence Ex485/Em525. inhibition, % (test concentration not listed). 0.16% of 140,000 active. AID 898; in the data active = inhibition above about 50%
RmlC RmlD mix: inhibitors of RmlC and RmlD coupled enzymes; RmlC/RmlD coupled enzyme inhibition, 384-well mixture HTS; inhibition, % at 5.5 µM; 0.39% of 110,000 active; AID 1532; in the data active = inhibition above about 30%, passing the limit was not always enough
RmlCD artifact: shows fluorescent artifact in RmlC/RmlD assay, dose-response counter-screen; shares compounds with RmlC RmlD mix; RmlC/RmlD assay fluorescence artifact counter-screen; calls only; 96% of 360 active; call rule not given here;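 note: compound alone with no enzyme and no substrates present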
Numbers stand for hits; 0 = inactive; - = not tested or not shown; + = active, no number.

SMILES | YopH inh | RmlC RmlD mix | RmlCD artifact
O=C(CSC1=NCCN1)C1COc2ccccc2O1 (stereo not drawn) | 0 | 0 | -
C=CCOC(=O)C1=C(C)NC(=O)NC1/C=C/c1ccccc1 (stereo not drawn) | 0 | 0 | -
CC[C@H](C)/C=C(C)/C=C/C1=CC2=C(Cl)C(=O)[C@@](C)(OC(C)=O)C(=O)C2=CO1 | - | 0 | -
CC(C)CCN(C(=O)Nc1ccccc1)C(C)c1cccs1 (stereo not drawn) | 0 | 0 | -
COc1ccc(-c2cc(C(=O)O)c3c(C)nn(-c4ccccn4)c3n2)cc1 | 0 | 0 | -
CN(C(=O)C1CCCO1)c1nnc(-c2ccccn2)s1 (stereo not drawn) | 0 | 162.3 | +
N#C/C(=C\c1cccnc1)C(=O)NC1CCCCC1 | 0 | - | -
Cc1ccc(NC(=O)Nc2ccccc2C#N)c(Cl)c1 | 0 | 0 | -
COC(=O)Cc1c(C)c2ccc(OC(=O)c3ccco3)cc2oc1=O | 0 | + | +
CC(=O)[C@@H]1[C@@H]2C(=O)N(c3ccc(F)c(Cl)c3)C(=O)[C@@H]2C2c3ccccc3C=CN21 (stereo partly drawn) | 71 | 0 | -
COc1ccc(C(=O)N(C(C)C)C(C)C)c(OC)c1 | 0 | 0 | -
O=C(Nc1ccccc1)C1=C[C@@H](C2CCCCC2)C[C@@H](OCc2ccc(CO)cc2)O1 | - | 0 | -
CNC(=O)c1cc2c(s1)-c1ccccc1CC2 | - | - | +
COc1ccc(-c2nnc(-c3cc4ccccc4oc3=O)o2)cc1 | 0 | 0 | -
CCCc1c(OCCCCc2nn[nH]n2)ccc(C(C)=O)c1O | 0 | 0 | -
Cc1c(O)c(CN2CCCC2)cc2c3c(c(=O)oc12)CCC3 | 0 | 0 | -
CC[C@@H](NS(=O)(=O)c1ccc(C)cc1)C(=O)Oc1ccc2c3c(c(=O)oc2c1)CCC3 | 0 | - | +
CCOc1ccccc1N1CSC2=C(C#N)C(c3c(OC)ccc4ccccc34)CC(=O)N2C1 (stereo not drawn) | 89.8 | 0 | -
COc1cccc(/C=N/n2nnc3c(cnn3-c3ccccc3)c2=O)c1 | 0 | - | -
O=C(c1ccc(Cl)cc1)[C@@H]1[C@@H]2C(=O)N(c3ccc(Cl)cc3)C(=O)[C@@H]2C2c3ccccc3C=NN21 (stereo partly drawn) | 0 | - | -
CCOC(=O)c1c(NC(=O)c2ccccc2Br)sc2c1CCc1ccccc1-2 | 0 | 0 | -
Cc1nc2c(sc3nc4c(cc32)COC(C)(C)C4)c(=O)o1 | 0 | 42 | +
Cc1ccc(C(=O)O/N=C(\N)c2nonc2N)cc1 | 0 | - | -
CC1=C(C#N)C(c2cccnc2)C2=C(CC(C)(C)CC2=O)N1 (stereo not drawn) | 0 | 58.6 | +
COC(C[C@@H]1O[C@H]1C(=O)[C@@H](C)OCc1ccccc1)OC | - | 0 | -
SMILES | YopH inh | RmlC RmlD mix | RmlCD artifact
O=C(NCCCn1ccnc1)Nc1cccc(Cl)c1 | 0 | 0 | -
CCCOc1ccc2c(CC)cc(=O)oc2c1C | 0 | - | -
CC1CN=C(N(C(=O)Nc2ccccc2)c2ccc(F)cc2)S1 (stereo not drawn) | 0 | 0 | -
Cc1ccccc1C1(CCN2CCCCC2)CCOC(C)(C)C1 (stereo not drawn) | 0 | - | -
Cc1ccc(-n2nnnc2-c2cnoc2-c2cccc(F)c2)cc1 | 0 | 0 | -
CCCCCCc1nc2ccccc2c(=O)n1NC(=O)c1c(O)c2c(n(CC(C)C)c1=O)CCCC2 | 0 | 0 | -
CC(=O)Nc1c(NC(C)C)c2ccccc2oc1=O | 0 | 0 | -
CC1=C(C#N)C(c2ccc(O)cc2)C2=C(CC(C)(C)CC2=O)N1 (stereo not drawn) | 0 | - | -
C=CCNc1oc(-c2cccs2)nc1C#N | 0 | 107.8 | +
O=S(=O)(c1cccc(-c2cn3cccnc3n2)c1)N1CCOCC1 | 0 | 67 | +
O=c1oc2cc(O)ccc2c2c1CCCC2 | 0 | 126 | +
O=C(NCCC1=CCCCC1)C(=O)NCC(c1ccco1)N1CCN(c2ccccc2F)CC1 (stereo not drawn) | 0 | - | -
CC1(C)CC(=O)C2=C(C1)OC1=C(C2)C(=O)CC(C)(C)C1 | 0 | - | -
O=C(Nc1sc2c(c1C(=O)NC1CC1)CCCCCC2)c1ccco1 | 0 | + | +
CCOC(=O)CSC1=N/C(=C\c2ccc(OC)c(OC)c2)C(=O)N1C | 0 | - | -
CCCCc1cc(=O)oc2c(CN(CC)CC)c(O)c(Cl)cc12 | 0 | 85 | +
C=C(C)CN=C1NN=C(c2cc(C)n(-c3ccc(C)cc3)c2C)CS1 | 0 | - | -
CCCC(=O)OCCNc1cc(SCc2ccco2)c2nonc2c1[N+](=O)[O-] | 0 | - | -
CCNC(=S)SCCOc1ccc(C)cc1 | 0 | - | -
Brc1ccc(-c2cn3cccnc3n2)cc1 | 0 | 45 | +
O=c1cc(C(F)(F)F)c2sc(N3CCCCC3)nc2[nH]1 | 0 | 65 | +
CCCc1[nH]nc2c1C(c1ccccc1OCC)C(C#N)=C(N)O2 (stereo not drawn) | 0 | 0 | -
COc1ccccc1-c1c(C)nn2c(N3CCN(c4ccccc4OC)CC3)cc(C)nc12 | 0 | 0 | -
CC1CCc2c(sc3ncnc(N4CCN(S(=O)(=O)c5cccc6nonc56)CC4)c23)C1 (stereo not drawn) | 0 | - | -
O=C(Oc1ccc2c3c(c(=O)oc2c1)CCC3)c1ccco1 | 0 | 187 | +
SMILES | YopH inh | RmlC RmlD mix | RmlCD artifact
Cc1c(C)c2cc(Cl)c(O)c(CN3CCCCC3)c2oc1=O | 0 | 90 | +
COC(=O)/C(=N\Nc1ccccc1)Sc1nnc(-c2ccc(OC)cc2)n1C | 0 | - | -
CC1Cc2ccccc2N1C(=O)c1cc2c(=O)n3ccccc3nc2n1C (stereo not drawn) | 0 | 0 | -
COc1ccc(O)c(C(C)(C)C)c1 | - | 0 | -
COc1ccc(-c2ccnc3c(C#N)cnn23)cc1 | - | - | +
CC(NC(=O)NC1CCCCC1)C(c1cccs1)N1CCN(c2ccccc2)CC1 (stereo not drawn) | 0 | 0 | -
COc1ccc(C2CC(=O)N3CN(c4ccc(C)c(Cl)c4)CSC3=C2C#N)cc1OC (stereo not drawn) | 0 | 0 | -
CCOC(=O)C1=CN(c2cccc(F)c2)C=C(C(=O)OCC)C1c1cc(OC)c(O)c([N+](=O)[O-])c1 | 0 | 0 | -
O=C(Oc1cc2oc(=O)c3c(c2cc1Cl)CCCC3)c1ccco1 | 0 | 141 | +
C/C(=N\NC(=O)c1cccs1)C(C)(C)C | 0 | - | -
CCOC(=O)c1cc2c(=O)n3cccc(C)c3nc2n(C)c1=N | 0 | - | -
COC(=O)c1nn(-c2ccc3c(c2)OCO3)cc1O | 0 | 0 | -
CC([NH2+][O-])C(C)(C)NO (stereo not drawn) | 0 | 0 | -
CCCCc1cc(=O)oc2cc(C)cc(OCC(=O)O)c12 | 0 | 0 | -
CC(C)Cn1c(-c2ccc(C#N)cc2)nc2c1c(=O)[nH]c(=O)n2CC(C)C | 0 | 32 | +
O=C(CN1CCCC1)Nc1ccc(-c2nc3cc(NC(=O)CN4CCCC4)ccc3o2)cc1 | 0 | 46 | +
Clc1ccc(-c2cn3cccnc3n2)cc1 | 0 | 40 | +
CC(C)(C)c1ccc(NC(=O)COC(=O)c2ccc([N+](=O)[O-])s2)cc1 | 0 | - | -
COC(=O)c1ccc(C(NC(=O)OCc2ccccc2)/C(F)=C/[C@@H](C)C(=O)NCc2ccc(OC)c(OC)c2)cc1 (stereo partly drawn) | 0 | 0 | -
COc1ccc2cc(C(=O)NCc3ccco3)c(=O)oc2c1 | 0 | 0 | -
CCCCNC(=O)c1cc2c(=O)n3cccc(C)c3nc2n(Cc2ccccc2)c1=N | 0 | 0 | -
CCOC(=O)c1c(N2C(=O)C3CC(C)=C(C)CC3C2=O)sc(C)c1C (stereo not drawn) | 0 | 0 | -
Cc1cc(NCCN2CCCCC2)n2c(nc3ccccc32)c1C#N | 0 | - | -

Bioassay records from PubChem BioAssay.
